# Test results: publication PMC7862700, “An all-to-all approach to the identification of sequence-specific readers for epigenetic DNA modifications on cytosine”
# Assays:
# Test in all cases: DAPPL (digital affinity profiling via proximity ligation, sequencing); 10 mM Tris-HCl pH 7.5, 50 mM NaCl, 1 mM DTT, 4% glycerol, room temperature, 30 min; GST-TFs on glutathione beads, 16-mer random dsDNA library, 0.1% formaldehyde crosslink after washing; high values mean tight binding
# FLI1 = target: T1, FLI1 (Homo sapiens, UniProt Q01543 1-452); details: protein: recombinant; tags: N-terminal GST; dsDNA, one strand shown
# T1 sequence: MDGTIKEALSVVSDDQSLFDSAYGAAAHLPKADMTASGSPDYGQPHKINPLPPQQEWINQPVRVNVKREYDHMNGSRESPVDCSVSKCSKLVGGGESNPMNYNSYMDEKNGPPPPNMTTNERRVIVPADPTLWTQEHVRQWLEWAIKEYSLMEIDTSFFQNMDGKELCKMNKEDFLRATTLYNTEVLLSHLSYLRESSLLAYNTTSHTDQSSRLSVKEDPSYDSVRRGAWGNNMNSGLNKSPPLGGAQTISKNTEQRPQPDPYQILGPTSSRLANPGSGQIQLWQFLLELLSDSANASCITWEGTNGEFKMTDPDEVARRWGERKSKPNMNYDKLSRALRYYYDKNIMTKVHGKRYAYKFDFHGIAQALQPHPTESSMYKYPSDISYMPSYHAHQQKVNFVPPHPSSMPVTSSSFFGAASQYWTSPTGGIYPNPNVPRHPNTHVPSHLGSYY
# Method in brief: (§1)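 A tag-only sample was pooled with DNA-barcoded human transcription factors that had been expressed in yeast as GST fusions and captured on glutathione beads. The pools were incubated for 30 min at room temperature with 200 nmole of a random double-stranded 16-mer DNA library in Tris/NaCl/DTT/glycerol buffer, then washed, crosslinked with 0.1% formaldehyde, proximity-ligated (BsaI/T4 ligase, 1 h, 37 °C), PCR-amplified and sequenced on an Illumina NextSeq500. Binding signal is each hexamer's read frequency for a factor divided by its frequency for the tag-only sample.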
# ELK1 = target: T2, ELK1 (Homo sapiens, UniProt P19419 1-428); details: protein: recombinant; tags: N-terminal GST; dsDNA, one strand shown
# T2 sequence: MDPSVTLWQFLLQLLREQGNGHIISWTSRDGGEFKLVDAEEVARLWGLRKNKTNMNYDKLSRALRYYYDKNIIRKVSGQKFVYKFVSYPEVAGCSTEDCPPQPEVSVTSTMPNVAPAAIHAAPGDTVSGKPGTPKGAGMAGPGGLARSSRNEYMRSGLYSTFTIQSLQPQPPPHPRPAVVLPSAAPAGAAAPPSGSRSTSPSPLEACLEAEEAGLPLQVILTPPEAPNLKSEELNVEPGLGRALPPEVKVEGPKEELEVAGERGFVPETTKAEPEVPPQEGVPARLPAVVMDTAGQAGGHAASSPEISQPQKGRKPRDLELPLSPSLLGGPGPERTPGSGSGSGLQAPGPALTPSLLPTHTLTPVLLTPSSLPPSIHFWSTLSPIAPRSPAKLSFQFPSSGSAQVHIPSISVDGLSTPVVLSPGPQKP
# Method in brief: as §1
# GABPA = target: T3, GABPA (Homo sapiens, UniProt Q06546 1-454); details: protein: recombinant; tags: N-terminal GST; dsDNA, one strand shown
# T3 sequence: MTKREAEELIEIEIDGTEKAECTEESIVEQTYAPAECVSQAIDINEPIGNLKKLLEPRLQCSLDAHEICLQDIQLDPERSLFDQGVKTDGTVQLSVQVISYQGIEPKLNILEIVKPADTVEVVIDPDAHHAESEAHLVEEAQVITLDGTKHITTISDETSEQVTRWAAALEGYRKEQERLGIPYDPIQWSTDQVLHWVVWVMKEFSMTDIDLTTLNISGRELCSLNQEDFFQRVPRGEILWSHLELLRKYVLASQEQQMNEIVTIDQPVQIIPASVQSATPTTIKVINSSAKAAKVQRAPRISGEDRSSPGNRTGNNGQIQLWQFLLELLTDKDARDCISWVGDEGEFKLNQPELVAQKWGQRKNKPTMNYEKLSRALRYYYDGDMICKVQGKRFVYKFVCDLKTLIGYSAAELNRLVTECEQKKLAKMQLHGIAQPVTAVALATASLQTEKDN
# Method in brief: as §1
# ERG = target: T4, ERG (Homo sapiens, UniProt P11308 1-479); details: protein: recombinant; tags: N-terminal GST; dsDNA, one strand shown
# T4 sequence: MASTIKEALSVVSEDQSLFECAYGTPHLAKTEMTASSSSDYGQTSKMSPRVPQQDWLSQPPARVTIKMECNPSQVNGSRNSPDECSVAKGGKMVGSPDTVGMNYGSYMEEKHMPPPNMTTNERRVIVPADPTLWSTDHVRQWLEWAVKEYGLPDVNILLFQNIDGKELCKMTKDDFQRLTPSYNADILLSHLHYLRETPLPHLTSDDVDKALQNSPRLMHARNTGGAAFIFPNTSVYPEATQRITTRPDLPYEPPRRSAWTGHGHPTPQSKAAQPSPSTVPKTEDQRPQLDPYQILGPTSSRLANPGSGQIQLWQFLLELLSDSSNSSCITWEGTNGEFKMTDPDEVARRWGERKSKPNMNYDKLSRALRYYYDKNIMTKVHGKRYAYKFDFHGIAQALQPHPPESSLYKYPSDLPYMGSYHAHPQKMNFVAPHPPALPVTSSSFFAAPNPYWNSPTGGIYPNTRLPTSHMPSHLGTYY
# Method in brief: as §1
# ELF1 = ELF1 (Homo sapiens, UniProt P32519 1-619); details: protein: recombinant; tags: N-terminal GST; dsDNA, one strand shown
# Method in brief: as §1
# EHF = target: T5, EHF (Homo sapiens, UniProt Q9NZC4 1-300); details: protein: recombinant; tags: N-terminal GST; dsDNA, one strand shown
# T5 sequence: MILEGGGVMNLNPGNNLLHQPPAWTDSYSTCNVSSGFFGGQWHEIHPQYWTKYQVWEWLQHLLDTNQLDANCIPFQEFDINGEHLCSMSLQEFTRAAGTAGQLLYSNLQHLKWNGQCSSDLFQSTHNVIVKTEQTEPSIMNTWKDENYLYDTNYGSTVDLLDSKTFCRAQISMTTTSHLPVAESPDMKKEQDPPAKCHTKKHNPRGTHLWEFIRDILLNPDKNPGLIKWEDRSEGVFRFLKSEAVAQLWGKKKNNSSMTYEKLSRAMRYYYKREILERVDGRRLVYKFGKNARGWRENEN
# Method in brief: as §1
# SPI1 = SPI1 (Homo sapiens, UniProt P17947 1-270); details: protein: recombinant; tags: N-terminal GST; dsDNA, one strand shown
# Method in brief: as §1
# SPIB = SPIB (Homo sapiens, UniProt Q01892 1-262); details: protein: recombinant; tags: N-terminal GST; dsDNA, one strand shown
# Method in brief: as §1
# ELK3 = target: T6, ELK3 (Homo sapiens, UniProt P41970 1-407); details: protein: recombinant; tags: N-terminal GST; dsDNA, one strand shown
# T6 sequence: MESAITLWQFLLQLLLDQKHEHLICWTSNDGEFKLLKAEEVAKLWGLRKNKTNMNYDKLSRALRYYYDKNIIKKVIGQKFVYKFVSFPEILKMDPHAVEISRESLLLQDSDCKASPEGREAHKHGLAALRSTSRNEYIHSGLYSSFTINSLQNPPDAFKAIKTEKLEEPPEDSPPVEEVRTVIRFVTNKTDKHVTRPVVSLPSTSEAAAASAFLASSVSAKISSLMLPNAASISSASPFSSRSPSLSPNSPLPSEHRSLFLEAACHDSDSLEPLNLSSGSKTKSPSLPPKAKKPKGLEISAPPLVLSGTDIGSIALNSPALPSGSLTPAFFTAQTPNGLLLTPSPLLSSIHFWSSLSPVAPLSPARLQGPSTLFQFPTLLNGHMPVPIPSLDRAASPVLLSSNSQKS
# Method in brief: as §1
# FEV = target: T7, FEV (Homo sapiens, UniProt Q99581 1-238); details: protein: recombinant; tags: N-terminal GST; dsDNA, one strand shown
# T7 sequence: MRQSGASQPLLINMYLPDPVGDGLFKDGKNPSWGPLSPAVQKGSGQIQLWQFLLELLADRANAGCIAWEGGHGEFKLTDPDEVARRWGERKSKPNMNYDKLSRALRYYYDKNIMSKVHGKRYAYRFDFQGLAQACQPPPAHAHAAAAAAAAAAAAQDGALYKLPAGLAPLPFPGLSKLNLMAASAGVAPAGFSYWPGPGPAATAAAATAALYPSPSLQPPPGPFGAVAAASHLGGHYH
# Method in brief: as §1
# ETV5 = ETV5 (Homo sapiens, UniProt P41161 1-510); details: protein: recombinant; tags: N-terminal GST; dsDNA, one strand shown
# Method in brief: as §1
# HSF1 = HSF1 (Homo sapiens, UniProt Q00613 1-529); details: protein: recombinant; tags: N-terminal GST; chain copies: 3; dsDNA, one strand shown
# Method in brief: as §1
# SPIC = target: T8, SPIC (Homo sapiens, UniProt Q8N5J4 1-248); details: protein: recombinant; tags: N-terminal GST; dsDNA, one strand shown
# T8 sequence: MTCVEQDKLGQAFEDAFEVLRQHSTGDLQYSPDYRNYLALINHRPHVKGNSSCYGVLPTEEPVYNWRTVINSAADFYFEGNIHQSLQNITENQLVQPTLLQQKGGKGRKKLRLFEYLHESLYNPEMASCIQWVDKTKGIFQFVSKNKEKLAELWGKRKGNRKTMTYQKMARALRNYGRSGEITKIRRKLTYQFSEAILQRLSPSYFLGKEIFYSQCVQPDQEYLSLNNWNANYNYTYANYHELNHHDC
# Method in brief: as §1
# ELF4 = ELF4 (Homo sapiens, UniProt Q99607 1-663); details: protein: recombinant; tags: N-terminal GST; dsDNA, one strand shown
# Method in brief: as §1
# ELK4 = target: T9, ELK4 (Homo sapiens, UniProt P28324-2 1-405); details: protein: recombinant; tags: N-terminal GST; dsDNA, one strand shown
# T9 sequence: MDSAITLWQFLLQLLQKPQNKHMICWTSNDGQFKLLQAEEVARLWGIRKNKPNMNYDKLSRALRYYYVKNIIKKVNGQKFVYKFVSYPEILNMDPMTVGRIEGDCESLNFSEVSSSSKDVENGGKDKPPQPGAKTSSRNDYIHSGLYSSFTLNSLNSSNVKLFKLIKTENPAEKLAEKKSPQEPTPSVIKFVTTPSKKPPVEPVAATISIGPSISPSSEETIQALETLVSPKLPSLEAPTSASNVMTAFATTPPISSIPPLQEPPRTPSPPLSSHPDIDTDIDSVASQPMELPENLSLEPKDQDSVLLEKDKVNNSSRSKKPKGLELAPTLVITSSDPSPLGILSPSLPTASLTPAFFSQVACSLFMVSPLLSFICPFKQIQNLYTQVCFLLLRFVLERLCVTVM
# Method in brief: as §1
# ETV2 = target: T10, ETV2 (Homo sapiens, UniProt O00321 1-342); details: protein: recombinant; tags: N-terminal GST; dsDNA, one strand shown
# T10 sequence: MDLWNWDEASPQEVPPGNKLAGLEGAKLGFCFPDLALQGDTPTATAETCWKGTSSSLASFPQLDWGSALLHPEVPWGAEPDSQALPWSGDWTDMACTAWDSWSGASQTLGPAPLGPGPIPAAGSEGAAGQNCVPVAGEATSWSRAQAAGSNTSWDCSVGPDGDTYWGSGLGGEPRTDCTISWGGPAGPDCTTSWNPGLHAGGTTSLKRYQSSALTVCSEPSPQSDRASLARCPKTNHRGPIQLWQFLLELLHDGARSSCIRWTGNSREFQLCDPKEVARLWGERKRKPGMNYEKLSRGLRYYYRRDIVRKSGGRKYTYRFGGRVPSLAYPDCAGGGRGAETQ
# Method in brief: as §1
# ELF3 = target: T11, ELF3 (Homo sapiens, UniProt P78545 1-371); details: protein: recombinant; tags: N-terminal GST; dsDNA, one strand shown
# T11 sequence: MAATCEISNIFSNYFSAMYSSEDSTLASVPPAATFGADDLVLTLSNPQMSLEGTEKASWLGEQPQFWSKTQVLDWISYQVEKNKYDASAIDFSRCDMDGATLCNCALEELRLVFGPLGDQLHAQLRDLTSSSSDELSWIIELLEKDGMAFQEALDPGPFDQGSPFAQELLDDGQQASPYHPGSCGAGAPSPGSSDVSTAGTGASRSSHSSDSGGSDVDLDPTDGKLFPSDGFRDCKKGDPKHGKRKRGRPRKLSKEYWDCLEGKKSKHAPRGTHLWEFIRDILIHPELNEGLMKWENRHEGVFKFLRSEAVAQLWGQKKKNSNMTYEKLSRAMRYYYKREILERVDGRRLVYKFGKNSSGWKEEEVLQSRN
# Method in brief: as §1
# CRX = CRX (Homo sapiens, UniProt O43186 1-299); details: protein: recombinant; tags: N-terminal GST; dsDNA, one strand shown
# Method in brief: as §1
# ETV1 = ETV1 (Homo sapiens, UniProt P50549 1-477); details: protein: recombinant; tags: N-terminal GST; dsDNA, one strand shown
# Method in brief: as §1
# Chain of CRX (O43186 whole entry): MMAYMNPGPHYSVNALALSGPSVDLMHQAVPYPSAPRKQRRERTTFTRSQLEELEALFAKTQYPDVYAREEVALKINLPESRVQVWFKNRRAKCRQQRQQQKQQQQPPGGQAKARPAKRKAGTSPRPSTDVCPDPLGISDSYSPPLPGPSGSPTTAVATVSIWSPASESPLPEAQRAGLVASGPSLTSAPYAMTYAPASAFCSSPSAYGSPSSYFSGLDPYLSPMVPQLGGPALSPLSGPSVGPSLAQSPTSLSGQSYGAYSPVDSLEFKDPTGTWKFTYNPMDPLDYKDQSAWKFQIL
# Chain of ETV1 (P50549 whole entry): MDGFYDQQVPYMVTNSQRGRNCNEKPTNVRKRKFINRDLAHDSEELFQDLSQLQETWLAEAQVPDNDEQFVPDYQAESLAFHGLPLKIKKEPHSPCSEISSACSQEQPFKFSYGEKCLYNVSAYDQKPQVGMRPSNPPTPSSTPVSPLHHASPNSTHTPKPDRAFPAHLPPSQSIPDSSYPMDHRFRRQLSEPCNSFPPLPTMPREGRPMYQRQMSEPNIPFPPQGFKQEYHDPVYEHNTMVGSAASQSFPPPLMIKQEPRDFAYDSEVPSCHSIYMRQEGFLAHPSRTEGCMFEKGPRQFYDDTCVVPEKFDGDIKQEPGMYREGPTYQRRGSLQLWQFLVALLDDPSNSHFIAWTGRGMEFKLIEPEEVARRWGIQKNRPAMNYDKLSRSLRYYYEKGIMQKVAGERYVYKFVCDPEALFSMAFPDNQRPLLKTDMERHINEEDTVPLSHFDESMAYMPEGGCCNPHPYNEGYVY
# Chain of HSF1 (Q00613 whole entry): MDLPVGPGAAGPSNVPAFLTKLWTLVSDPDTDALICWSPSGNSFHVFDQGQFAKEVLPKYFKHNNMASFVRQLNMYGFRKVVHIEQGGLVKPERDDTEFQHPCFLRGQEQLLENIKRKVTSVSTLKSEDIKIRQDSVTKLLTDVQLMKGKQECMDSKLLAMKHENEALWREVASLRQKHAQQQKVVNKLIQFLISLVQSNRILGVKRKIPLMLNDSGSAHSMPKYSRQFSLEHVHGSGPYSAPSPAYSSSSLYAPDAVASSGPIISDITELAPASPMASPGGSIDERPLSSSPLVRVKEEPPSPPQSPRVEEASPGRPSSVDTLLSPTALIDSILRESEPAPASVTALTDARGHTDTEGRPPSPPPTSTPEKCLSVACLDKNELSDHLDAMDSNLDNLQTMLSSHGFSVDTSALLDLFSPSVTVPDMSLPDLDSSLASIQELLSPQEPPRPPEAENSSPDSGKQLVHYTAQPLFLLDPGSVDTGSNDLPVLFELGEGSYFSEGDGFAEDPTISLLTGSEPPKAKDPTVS
# Chain of ELF4 (Q99607 whole entry): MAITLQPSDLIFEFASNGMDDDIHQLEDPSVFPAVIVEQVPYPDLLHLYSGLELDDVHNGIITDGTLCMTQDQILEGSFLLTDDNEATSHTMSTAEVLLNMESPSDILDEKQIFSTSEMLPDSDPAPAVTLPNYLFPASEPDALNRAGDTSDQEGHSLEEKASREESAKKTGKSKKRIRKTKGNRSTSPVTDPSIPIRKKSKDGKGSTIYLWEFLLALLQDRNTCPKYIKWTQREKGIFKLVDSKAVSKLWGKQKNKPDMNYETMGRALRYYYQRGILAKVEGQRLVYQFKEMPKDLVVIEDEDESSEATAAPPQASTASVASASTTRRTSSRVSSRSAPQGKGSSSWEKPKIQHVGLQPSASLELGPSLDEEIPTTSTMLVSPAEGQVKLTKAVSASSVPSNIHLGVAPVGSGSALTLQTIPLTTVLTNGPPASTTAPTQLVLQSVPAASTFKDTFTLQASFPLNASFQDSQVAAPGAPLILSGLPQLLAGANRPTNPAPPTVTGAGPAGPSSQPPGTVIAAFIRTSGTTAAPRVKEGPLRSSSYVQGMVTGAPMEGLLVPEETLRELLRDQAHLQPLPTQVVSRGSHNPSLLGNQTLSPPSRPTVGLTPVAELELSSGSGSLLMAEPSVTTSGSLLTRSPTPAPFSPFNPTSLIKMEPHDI
# Chain of ETV5 (P41161 whole entry): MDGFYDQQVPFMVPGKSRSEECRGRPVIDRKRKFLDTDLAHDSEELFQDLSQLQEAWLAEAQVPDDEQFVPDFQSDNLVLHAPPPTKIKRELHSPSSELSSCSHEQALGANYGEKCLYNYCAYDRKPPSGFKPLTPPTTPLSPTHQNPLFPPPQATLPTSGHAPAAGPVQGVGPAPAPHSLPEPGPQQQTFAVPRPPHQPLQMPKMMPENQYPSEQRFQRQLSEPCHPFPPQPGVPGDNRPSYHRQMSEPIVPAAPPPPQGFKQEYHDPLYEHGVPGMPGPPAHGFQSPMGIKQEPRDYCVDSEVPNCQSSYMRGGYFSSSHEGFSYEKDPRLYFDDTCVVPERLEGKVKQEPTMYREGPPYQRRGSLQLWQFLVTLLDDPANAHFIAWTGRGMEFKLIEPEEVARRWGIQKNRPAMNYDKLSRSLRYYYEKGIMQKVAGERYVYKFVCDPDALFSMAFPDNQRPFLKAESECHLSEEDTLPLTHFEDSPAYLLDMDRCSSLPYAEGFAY
# Chain of ELF1 (P32519 whole entry): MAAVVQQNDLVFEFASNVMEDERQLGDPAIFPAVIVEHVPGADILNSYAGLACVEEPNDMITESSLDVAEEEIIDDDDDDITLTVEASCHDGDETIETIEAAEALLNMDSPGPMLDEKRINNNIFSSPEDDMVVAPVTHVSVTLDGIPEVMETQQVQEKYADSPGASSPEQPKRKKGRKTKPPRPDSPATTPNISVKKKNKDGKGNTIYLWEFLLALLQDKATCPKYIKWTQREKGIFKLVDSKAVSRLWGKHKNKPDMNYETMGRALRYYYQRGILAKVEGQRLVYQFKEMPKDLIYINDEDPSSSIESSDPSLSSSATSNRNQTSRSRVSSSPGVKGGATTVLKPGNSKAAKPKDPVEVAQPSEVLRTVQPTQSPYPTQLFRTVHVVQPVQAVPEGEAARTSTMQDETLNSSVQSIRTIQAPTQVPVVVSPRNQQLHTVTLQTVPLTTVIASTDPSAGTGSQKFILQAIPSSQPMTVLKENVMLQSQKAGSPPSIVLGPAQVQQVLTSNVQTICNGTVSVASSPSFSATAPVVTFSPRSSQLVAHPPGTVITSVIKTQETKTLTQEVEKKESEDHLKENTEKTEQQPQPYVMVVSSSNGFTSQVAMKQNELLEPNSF
# Chain of SPIB (Q01892 whole entry): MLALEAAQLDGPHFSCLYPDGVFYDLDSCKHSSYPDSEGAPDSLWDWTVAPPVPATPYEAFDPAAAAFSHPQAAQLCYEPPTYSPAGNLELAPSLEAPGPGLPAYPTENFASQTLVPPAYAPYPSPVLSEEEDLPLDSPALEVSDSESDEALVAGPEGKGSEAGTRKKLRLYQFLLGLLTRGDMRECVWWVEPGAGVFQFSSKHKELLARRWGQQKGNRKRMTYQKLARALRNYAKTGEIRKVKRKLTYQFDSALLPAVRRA
sequence,measurement,setting,value
CCGCTT,binding signal,FLI1,"1.89 fold enrichment (6-mer frequency, TF over GST control)"
same,binding signal,ELK1,"1.89 fold enrichment (6-mer frequency, TF over GST control)"
same,binding signal,GABPA,"1.84 fold enrichment (6-mer frequency, TF over GST control)"
same,binding signal,ERG,"1.85 fold enrichment (6-mer frequency, TF over GST control)"
same,binding signal,ELF1,"1.92 fold enrichment (6-mer frequency, TF over GST control)"
same,binding signal,EHF,"1.93 fold enrichment (6-mer frequency, TF over GST control)"
same,binding signal,SPI1,"2.69 fold enrichment (6-mer frequency, TF over GST control)"
same,binding signal,SPIB,"1.93 fold enrichment (6-mer frequency, TF over GST control)"
same,binding signal,ELK3,"2.06 fold enrichment (6-mer frequency, TF over GST control)"
same,binding signal,FEV,"2.01 fold enrichment (6-mer frequency, TF over GST control)"
same,binding signal,ETV5,"2.03 fold enrichment (6-mer frequency, TF over GST control)"
same,binding signal,HSF1,"1.49 fold enrichment (6-mer frequency, TF over GST control)"
same,binding signal,SPIC,"1.83 fold enrichment (6-mer frequency, TF over GST control)"
same,binding signal,ELF4,"1.87 fold enrichment (6-mer frequency, TF over GST control)"
same,binding signal,ELK4,"1.8 fold enrichment (6-mer frequency, TF over GST control)"
same,binding signal,ETV2,"1.6 fold enrichment (6-mer frequency, TF over GST control)"
same,binding signal,ELF3,"2.08 fold enrichment (6-mer frequency, TF over GST control)"
same,binding signal,CRX,"1.82 fold enrichment (6-mer frequency, TF over GST control)"
same,binding signal,ETV1,"2.11 fold enrichment (6-mer frequency, TF over GST control)"
